Cycloheximide cs: Cycloheximide Counterscreen for Small Molecule Inhibitors of Shiga Toxin | cell reporter, cycloheximide protein synthesis inhibition counterscreen | max response, % | AID 2314, 2010 | hit rate 12% among 300,000; in the data active = max response mostly above about 13%, no sharp cut-off; inactive = mostly below about 14%; note: read at 38.3 µM for the half of the compounds with a filed dose; 0% is about no effect
Lassa entry inh: qHTS for Inhibitors of binding or entry into cells for Lassa Virus. Lassa virus pseudotype entry inhibition, cell reporter. Potency, µM (top dose mostly 37.9 µM), for the others: top-dose activity change, negative = inhibition, usual class: inhibitors. hit rate 1.2% among 300,000; calls by dose curve; tested in HEK293 cells; note: potency is the fitted concentration of half-maximal effect; % is set by controls: 0 for no effect and ±100 for the full control effect; nearly all actives have a fitted effect of over 50% in size
HCV inhibitor: qHTS Assay for Inhibitors of Hepatitis C Virus (HCV) | Huh7.5.1 HCVcc-Cre infection, luciferase reporter, 44 h | Potency, µM (series often up to 41.8 µM), for inactives: at the top dose activity change, negative = inhibition, most hits filed as inhibitors | hit rate 3.4% among 340,000; active = well fitted inhibition curve with a large enough effect; inconclusive = small, poorly fitted or top-dose-only effect, or another doubt; inactive = no such curve, though single readings can be large or run the other way; note: potency is the fitted concentration of half-maximal effect; % is set by controls: 0 for no effect and ±100 for the full control effect
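A cell-based infection assay in which seeded cells (1,000 per well) receive test compound after 4 h, are inoculated with HCVcc-Cre at approximately 0.5 moi, and are incubated 44 h before luminescence detection.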
MARV entry inh: qHTS for inhibitors of binding or entry into cells for Marburg Virus | Marburg virus pseudotyped entry inhibition, cell reporter | Potency, µM (doses to about 37.8 µM), inactives show at the highest dose activity change, negative = inhibition, most hits filed as inhibitors | hit rate 1.8% among 300,000 | AID 540276, 2011; calls by dose curve; tested in HEK293 cells; note: potency is the fitted concentration of half-maximal effect; % is set by controls: 0 for no effect and ±100 for the full control effect
Shiga toxin inh: A qHTS for Small Molecule Inhibitors of Shiga Toxin; inhibition, % at 38.7 µM; Vero cells, Shiga toxin protein synthesis inhibition reporter; AID 2315, 2010; hit rate 9.2% among 290,000; in the data active = inhibition mostly above about 28%, no sharp cut-off; inactive = mostly below about 43%; note: 0% is about no effect
FMDV antiviral: High Throughput Screening for Foot and Mouth Disease Virus Antivirals | Potency, µM (top dose mostly 57.9 µM), inactives show at the top dose activity change, negative = inhibition, most hits filed as inhibitors | hit rate 1.2% among 410,000 | FMDV antiviral cell-based qHTS; calls by dose curve; tested in HEK293T cells; note: read-out not given here; potency is the fitted concentration of half-maximal effect; % is set by controls: 0 for no effect and ±100 for the full control effect; nearly all actives have a fitted effect of over 45% in size
Numbers without * were called inactive; u = inconclusive; x = no result shown; [ ] = remark or other dose. An excerpt weighted towards active compounds, which were near 13% of everything screened.

SMILES	Cycloheximide cs	Lassa entry inh	HCV inhibitor	MARV entry inh	Shiga toxin inh	FMDV antiviral
O=c1c2[nH]c3cccc(Cl)c3c2ncn1CC1CCCO1 (stereo not drawn)	22.9*	u	-19.9%	u	49.2*	4.6%
CC(Oc1cccc(Cl)c1)C(=O)Nc1cc(S(=O)(=O)N2CCOCC2)ccc1N1CCCCC1 (stereo not drawn)	x	u	22.4µM*	u	x	u
COc1cccc(NS(=O)(=O)c2cc3c(cc2C)NC(=O)CO3)c1	0.4	x	-15.6%	x	-4.2	21.1%
CCCCCNC(=O)C1CC=CCC1C(=O)O (stereo not drawn)	-2.4	4.5%	12.8%	10.5%	-4.8	-4.3%
COc1ccc(NC(=S)NC(=O)Cc2ccccc2)cc1	24.8*	x	4.9%	x	x	57.5%
CN(C)C(CNC(=O)c1cccs1)c1cccnc1 (stereo not drawn)	0.5	x	-2.7%	x	1.9	-10.6%
COc1cc(C=NNc2ccccc2[N+](=O)[O-])cc(OC)c1OC	x	x	x	x	x	0.0%
COc1ccc(-c2cc(-c3ccccc3)c(C#N)c(S(C)(=O)=O)n2)cc1	-1.8	u	25.9%	u	-8.0	39.8µM*
NNc1nc2cc3c(cc2s1)OCCO3	31.9*	x	-1.6%	x	63.8*	-0.1%
Cc1cc(=O)c2ccccc2n1Cc1ccccc1	11.7	-2.3%[46.1 µM]	12.6µM*	u	-13.6	u
OCC1OC(n2cnc3c(SCc4ccccc4)nc(NO)nc32)C(O)C1O (stereo not drawn)	x	x	x	x	x	0.3%
Cc1ccc(N2CC(=O)N(CC(=O)O)C2=O)cc1	-3.8	u	17.8%	9.4%[46.1 µM]	2.6	-5.1%
Cc1csc(=NC(=O)c2ccccc2)n1C	50.5*	-18.1%	6.4%	17.2%	82.8*	0.0%
CCCCCCN1C[C@H](n2cc(C3CC3)nn2)[C@@H](O)C[C@@H]1c1ccc(C)cc1	x	x	x	x	x	-2.9%
COc1ccc(COC(=O)NN=C2C[C@@H](O)[C@@H](O)[C@@H]3[C@H]4C(=O)N(Cc5ccc6c(c5)OCO6)C(=O)[C@@H]4CC[C@H]23)cc1	x	0.266µM*	x	4.1%[14.2 µM]	x	x
CC(=O)c1ccc(NC(=O)c2cccs2)cc1	54.3*	-12.3%	-1.3%	-16.3%	125.1*	x
C=C(C)COc1ccc(-c2[nH]ncc2-c2ccc(Br)cc2)c(O)c1	-3.7	u	u	3.26µM*	-11.1	-18.1%
CCOc1ccc2nc(SCC(=O)NCc3ccc(OC)cc3)[nH]c2c1	21.2	x	0.5%	x	63.4*	-2.3%
COc1ccc(NC(=O)Cn2c(=O)n(Cc3ccccc3Cl)c(=O)c3cc(OC)c(OC)cc32)cc1	x	0.9%[46.1 µM]	x	-4.1%[46.1 µM]	x	u
COc1ccc(/C(O)=C/C(=O)C(=O)NNC(=O)c2ccccc2)cc1	29.9*	1.4%[46.1 µM]	2.4%	17.2%[46.1 µM]	32.7	11.6%
O=C1Cn2c(nc3ccccc32)N1c1ccccc1F	15.9	-3.8%	8.3%	14.1%	-5.4	x
COc1ccc(NS(=O)(=O)c2ccc(N/N=C(\C)c3ccncc3)c([N+](=O)[O-])c2)cc1	-5.3	11.6µM*	4.47µM*	6.31µM*	-9.8	-13.1%
Cc1c(C(=O)N/N=C/c2ccc(-c3ccccc3[N+](=O)[O-])o2)sc(N)c1C#N	18.3*	-9.4%	-11.6%	4.3%	-5.7	9.5%
Cn1c(SCc2ccc(C#N)cc2)nnc1-c1ccccc1	-1.0	-0.1%	15.7%	14.1%	-3.1	-2.2%
Cn1cc([N+](=O)[O-])c(C(=O)NCC(=O)O)n1	1.7	x	19.0%	x	-20.0	-5.9%
SMILES	Cycloheximide cs	Lassa entry inh	HCV inhibitor	MARV entry inh	Shiga toxin inh	FMDV antiviral
CCOC(=O)CC[C@H](NC(=O)Cn1cnc2c(OCc3ccccc3)ncnc21)C(=O)OCC	x	x	-4.4%	x	x	-15.6%
CCc1ccccc1N1C(=O)c2ccccc2S1(=O)=O	-3.6	8.9%	5.9%	-25.2%	-1.4	0.0%
CCn1c2ccccc2c2nnc(SCC(=O)Nc3c(C)n(C)n(-c4ccccc4)c3=O)nc21	-4.2	-28.0%	-27.0%	-11.1%	-25.7	-21.2%
CCC(O)c1cc2c(cc1NC(=O)c1cccs1)OCCO2 (stereo not drawn)	1.7	-23.1%	9.5%	u	-7.9	-16.9%
CCOc1ccccc1NC(=S)N1CCN(c2ccc(O)cc2)CC1	-3.7	x	3.5%	x	13.3	37.7%
CCC(C)c1ccc(NC(=O)C2CCN(c3ccc(C(F)(F)F)cn3)CC2)cc1 (stereo not drawn)	-2.2	-5.1%	-13.0%	-11.0%	-8.3	u
COc1cc2c(cc1NC(=O)CN(C)Cc1cccc(OC)c1OC)oc1ccccc12	10.9	-15.5%	3.55µM*	u	-29.4	-1.0%
COc1ccccc1CCNC(=O)c1ccc(Br)s1	37.1*	x	-21.9%	x	63.4*	21.4%
CCCc1cc(=O)n2c(nc3ccccc32)[nH]1	17.7*	-20.0%	-18.2%	9.0%	36.6	-1.0%
CCCN(Cc1ccc(N(CC)CC)cc1)CC1CC1	-0.2	-21.5%	10µM*	u	-21.5	x
CC(C)CCNC(=O)NC(=O)COC(=O)/C=C/c1cc(Br)ccc1F	1.1	8.3%	12.1%	u	-9.2	-7.7%
COc1ccc(OC)c(CN2CCN(C(=O)c3cccs3)CC2)c1	-1.1	1.3%	7.8%	u	3.3	-10.9%
CC(=NNc1ccc2ccccc2n1)c1ccccc1O	x	3.2µM*	u	u	x	u
Cc1cccc(OCc2nc(-c3ccc(-n4cccc4)cc3)no2)c1	-1.6	x	5.8%	x	12.7	-11.0%
NC(=O)c1c(NC(=O)c2cc(-c3ccc(F)cc3)on2)sc2c1CCCC2	x	16.7%[46.1 µM]	x	6.4%[46.1 µM]	x	5.7%
CC1CC(C)CN(CCCNC(=O)c2csc3c2CCCC3)C1 (stereo not drawn)	-4.2	-23.0%	u	u	-11.6	-15.7%
CCCCS(=O)(=O)N1CN(S(=O)(=O)CCCC)C2NC(=O)NC21 (stereo not drawn)	45.2*	10.5%	13.0%	15.5%	21.9	33.4%
COc1ccc(/C=N/NC(=O)c2ccoc2C)cc1COc1c(C)cccc1C	32.8*	u	u	5.62µM*	117.4*	10µM*
Cc1ccc(C(=O)Nc2nc3ccccc3c(=O)s2)cc1	43.5*	-20.9%	8.91µM*	-20.9%	101.4*	x
C=C1CCN(C(Cc2ccccc2)C(=O)N2CCOCC2)S(=O)(=O)c2ccccc21 (stereo not drawn)	-5.3	x	x	x	-13.2	x
CC(=O)c1cnc2cc(-c3cccc(Br)c3)nn2c1C	38.6*	9.5%[46.1 µM]	-7.5%	u	91.2*	47.2%
CCCN1CCC(=NNC(=O)c2ccc(Br)o2)CC1	41.2*	2.3%	1.5%	-11.8%	69.7*	x
CCOc1ccc(-c2nc(CSc3nncs3)cs2)cc1OC	19.0*	13.1%	u	16.6%	52.8	-4.9%
Cc1ccc(S(=O)(=O)N(Cc2ccc(Cl)cc2)c2ccccc2C(=O)NCc2ccco2)cc1	32.6*	-14.7%	u	u	43.7*	-1.8%
COCCNC(=O)C12CC3CC(CC(Cl)(C3)C1)C2	2.7	17.4%	4.7%	4.2%	11.2	-12.7%
C[C@H](CO)N1C[C@H](C)[C@@H](CN(C)Cc2ccncc2)Oc2c(NC(=O)C3CC3)cccc2C1=O	x	x	1.0%	x	x	23.5%
